“And” between values parts separate entries of the source, which are not always exact repeats. Identical values can stand only once. Records with an inconclusive call do not appear. Where a call stands in place of a potency, no number is given. More than one record can exist for a structure, and the calls need not agree. The source made the active and inactive calls. Calls follow the shape of the dose curve; as a rule, active = well fitted activation curve with a large enough effect in the repeat runs; inconclusive = weak or mixed curves; inactive = no such curve, though single readings can be large or run the other way.
The compounds below were run against Nuclear receptor subfamily 1 group I member 3 (Homo sapiens) (UniProt Q14994) (assay: qHTS assay to identify small molecule agonists of the constitutive androstane receptor (CAR) signaling pathway (AID 1224839; also: nearly all actives have a fitted effect of over 15% in size;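 as to activation: HepG2 cells stably carrying human CAR and a CYP2B6 luciferase reporter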)). Conditions: HepG2 hCAR CYP2B6-luciferase, agonist mode, 24 h; series mostly up to 92.4 µM; activation: at the top concentration.
Nuclear receptor subfamily 1 group I member 3 (Homo sapiens), sequence (Q14994 whole entry, looked up): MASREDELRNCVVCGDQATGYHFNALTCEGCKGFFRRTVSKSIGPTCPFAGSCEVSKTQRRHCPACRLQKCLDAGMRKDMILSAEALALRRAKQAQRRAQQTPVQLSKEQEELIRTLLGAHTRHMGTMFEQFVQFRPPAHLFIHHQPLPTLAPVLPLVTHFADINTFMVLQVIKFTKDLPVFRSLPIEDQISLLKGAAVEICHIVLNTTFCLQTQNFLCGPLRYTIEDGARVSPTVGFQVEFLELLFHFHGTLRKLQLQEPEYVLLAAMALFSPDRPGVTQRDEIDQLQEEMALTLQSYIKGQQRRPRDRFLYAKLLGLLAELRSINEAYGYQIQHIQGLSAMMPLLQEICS
From the text: National Center for Advancing Translational Sciences [NCATS] NIH Chemical Genomics Center [NCGC] U.S. Environmental Protection Agency [EPA] National Institutes of Environmental Health Sciences [NIEHS] National Toxicology Program [NTP] Assay overview: The constitutive androstane receptor (CAR) is a nuclear receptor which regulates multiple drug metabolizing enzymes (DMEs) and transporters. Activating CAR will generally increase the transcription and subsequent translation of CYP2B6 and CYP3A4. These two DMEs represent about 50% of the drug metabolizing potential in the body. […] Recently, there have also been studies performed indicating CARs role in energy metabolism and cancer therapy. Therefore, inducing CARs activity could have a potential effect on diabetes and cancer. Identifying environmental toxins and compounds which modulate CAR, through the use of the Tox21 10K compound collection, will be an important step in determining the toxicity and potential therapeutic effects these factors will have on the human body.
Assay Protocol Summary: A double-stable (hCAR and CYP2B6-2.2kb) transfected cell line, derived from human hepatoma (HepG2) cells, was utilized for the duration of the quantitative high-throughput screens. The HepG2-CYP2B6-hCAR cells suspended in DMEM culture medium supplemented with 10% FBS, 5 ug/mL blasticidin, 0.5 mg/mL geneticin, 100 U/mL penicillin and 100 ug/mL streptomycin were dispensed at 2500 cells/4 uL/well in 1536-well white solid bottom plates using a Multidrop Combi. After the assay plates were incubated at 37 C/5% CO2 for 4 hrs, 23 nL of compounds at 15 concentrations (from 5-48 columns) or positive control (from 1 to 4 columns) were transferred to the assay plates using a Pintool station. One uL of PK11195, was added using a Flying Reagent Dispenser to generate a final concentration of 0.75 uM PK11195 inside each well. After a 24 hr incubation period at 37 C/5% CO2, four uL of ONE-Glo reagent was added into the assay plates using a Flying Reagent Dispenser. After a 30 min incubation period at room temperature, the luminescence intensity in the assay plates was measured using a ViewLux plate reader.
In the case of O=Cc1ccc(CO)o1, the Potency is reported as “inactive”. CCCCCCCC(=O)O was tested, and the Potency was “inactive”. C[Si](C)(C)N[Si](C)(C)C was tested, and the Potency was “inactive”. With Cc1ccc(Cl)cc1 the Potency was “inactive”. For CC(C=O)Cc1ccc(C(C)(C)C)cc1 (stereo not given), the Potency was “inactive”. NC(=O)NC(N)=O was tested, and the Potency was “inactive”. CC(=O)OC/C=C(\C)CCC=C(C)C was tested, and the Potency was “inactive”. For CC(=O)Nc1ccc(CC(=O)O)cc1, the Potency was “inactive”. For C=CC(C)(C)C, the Potency was “inactive”. In the case of CC(=O)OCCC(C)C, the Potency is reported as “inactive”. CC(C)c1ccc(C(C)C)cc1 was tested, and the Potency was “inactive”. For NC(=O)c1ncn([C@@H]2O[C@H](CO)[C@@H](O)[C@H]2O)n1, the Potency was “inactive”. With Cc1ccccc1C=O the Potency was “inactive”. For CC(C)(C)NC[C@H](O)COc1nsnc1N1CCOCC1, the Potency was “inactive”. C1CCCNCC1 was tested, and the Potency was “inactive”. COc1cc(NC(=O)CC(C)=O)c(OC)cc1Cl was tested, and the Potency was 61.4 µM (active) and 61.1 µM (active). Cc1cc(C)c(O)c(C)c1 was tested, and the Potency was “inactive”. In the case of Clc1cccc(Cl)c1NC1=NCCN1, the Potency is reported as “inactive”. In the case of CC/C(C)=N/O, the Potency is reported as “inactive”. With CCCCCNCCCCC the Potency was “inactive”. With CN1Cc2c(N)cccc2C(c2ccccc2)C1 (stereo not given) the Potency was “inactive”. For COc1ccc([C@@H]2CC(=O)c3c(O)cc(O[C@@H]4O[C@H](CO[C@@H]5O[C@@H](C)[C@H](O)[C@@H](O)[C@H]5O)[C@@H](O)[C@H](O)[C@H]4O)cc3O2)cc1OC, the Potency was “inactive”. With OC1CCCCC1 the Potency was “inactive”. O=C1OC(=O)c2c(Cl)c(Cl)c(Cl)c(Cl)c21 was tested, and the Potency was “inactive”. With Cc1ccc(C(C)C)cc1 the Potency was “inactive”. For Nc1cccc(N)n1, the Potency was “inactive”. For CCCN(CCC)C(=O)SCC, the Potency was “inactive”. For O=c1c(O)c(-c2ccc(O)c(O)c2)oc2cc(O)cc(O)c12, the Potency was 54.5 µM (active) and inactive. With CC(=O)OCc1ccc2c(c1)OCO2 the Potency was “inactive”. For Nc1nc(N)c2nc(-c3ccccc3)c(N)nc2n1, the “activation” value was 3.81% [at 42.5 µM] (inactive). With Cc1ccc(C)c(S(=O)(=O)O)c1 the Potency was “inactive”. CC(C)=CCC/C(C)=C/C=O was tested, and the Potency was “inactive”. In the case of CS(=O)(=O)c1ccc(Cl)cc1, the Potency is reported as “inactive”. With CC(=O)OC(C)(C)C1CC=C(C)CC1 (stereo not given) the Potency was “inactive”. With CCOC(=O)c1ccc(O)cc1 the “activation” value was 7.65% [at 42.5 µM] (inactive). For CN=C(NC#N)NCCSCc1nc[nH]c1C, the Potency was “inactive”. In the case of c1cnc2c(c1)ccc1cccnc12, the “activation” value is reported as -18.1% (inactive). With COc1ccc(N)c(OC)c1 the “activation” value was -0.0045% [at 42.5 µM] (inactive). CCCCCCCCC(=O)O was tested, and the Potency was “inactive”. With CC/C=C(\C(=O)N[C@@H]1C(=O)N2C(C(=O)OCOC(=O)C(C)(C)C)=C(COC(N)=O)CS[C@H]12)c1csc(N)n1 the Potency was “inactive”.
Potency is read from the fitted curve at half-maximal effect.
